{
  "source": "PubChem BioAssay (NCATS)",
  "note": "Inconclusive results are not listed. Where a call stands in place of a potency, no number is given. Active and inactive are the calls of the source. Calls follow the shape of the dose curve; as a rule, active = well fitted inhibition curve with a large enough effect; inconclusive = small, poorly fitted or top-dose-only effect; inactive = flat fitted curve, though single readings scatter. Potency is read from the fitted curve at half-maximal effect.",
  "data": [
    {"target": "Voltage-gated inwardly rectifying potassium channel KCNH2 (Homo sapiens) (UniProt Q12809)", "sequence (Q12809 whole entry, looked up)": "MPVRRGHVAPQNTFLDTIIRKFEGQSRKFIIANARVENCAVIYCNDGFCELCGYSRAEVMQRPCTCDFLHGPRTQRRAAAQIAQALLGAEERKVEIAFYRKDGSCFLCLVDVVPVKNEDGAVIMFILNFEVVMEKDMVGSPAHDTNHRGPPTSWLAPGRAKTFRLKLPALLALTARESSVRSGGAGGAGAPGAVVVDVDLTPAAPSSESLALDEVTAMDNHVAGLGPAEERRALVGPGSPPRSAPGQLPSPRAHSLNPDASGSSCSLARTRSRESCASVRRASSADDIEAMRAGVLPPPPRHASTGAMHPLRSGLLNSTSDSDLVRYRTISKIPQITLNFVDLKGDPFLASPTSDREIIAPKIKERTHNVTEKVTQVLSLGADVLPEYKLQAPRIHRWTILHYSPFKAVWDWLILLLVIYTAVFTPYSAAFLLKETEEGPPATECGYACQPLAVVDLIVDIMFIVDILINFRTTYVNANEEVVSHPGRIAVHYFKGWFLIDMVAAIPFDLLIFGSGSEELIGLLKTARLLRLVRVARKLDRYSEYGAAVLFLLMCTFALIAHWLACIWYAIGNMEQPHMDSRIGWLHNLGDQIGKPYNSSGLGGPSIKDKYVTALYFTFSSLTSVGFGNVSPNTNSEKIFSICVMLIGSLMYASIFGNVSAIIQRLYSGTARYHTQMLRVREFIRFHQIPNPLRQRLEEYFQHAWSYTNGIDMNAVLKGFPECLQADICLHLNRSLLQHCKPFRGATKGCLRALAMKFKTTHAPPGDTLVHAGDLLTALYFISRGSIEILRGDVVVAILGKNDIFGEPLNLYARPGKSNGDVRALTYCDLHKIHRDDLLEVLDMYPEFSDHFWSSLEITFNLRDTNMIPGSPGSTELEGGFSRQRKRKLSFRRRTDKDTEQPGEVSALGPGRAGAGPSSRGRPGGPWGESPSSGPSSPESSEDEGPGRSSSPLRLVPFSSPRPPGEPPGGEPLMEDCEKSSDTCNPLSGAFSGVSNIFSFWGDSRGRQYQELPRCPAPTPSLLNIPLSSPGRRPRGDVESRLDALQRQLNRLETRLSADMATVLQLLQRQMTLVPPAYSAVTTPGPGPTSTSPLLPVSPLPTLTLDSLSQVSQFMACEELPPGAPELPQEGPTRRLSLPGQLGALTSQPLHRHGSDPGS", "assay": "qHTS Assay for Small Molecule Inhibitors of the Human hERG Channel Activity (AID 588834);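 also: lower thallium flux fluorescence means stronger hERG block; nearly all actives have a fitted effect of over 50% in size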", "settings": "U2OS BacMam hERG, FluxOR thallium flux fluorescence; series mostly up to 46.1 µM", "source_text": "NIH Chemical Genomics Center [NCGC]\nNational Institutes of Environmental Health Sciences [NIEHS]\nNational Toxicology Program [NTP]\nWe have developed a 1536-well cell-based assay for quantitative high throughput screening (qHTS) to determine in vitro hERG channel blockage as a measure of cardio toxicity with small molecules. This particular assay uses the U2OS cell line which is derived from human osteosarcoma.\nNCGC Assay Protocol Summary:\nHERG assay (FluxORTM thallium flux assay) was initially developed by Invitrogen/Molecular Probes, and then miniaturized into 1536-well plate in a homogeneous format by NCGC. This assay measures the activity of potassium channel using thallium dye (FluxOR) flux as surrogate measurement for potassium into the cells with a FDSS-7000 kinetic plate reader (Hamamatsu Corp., Hamamatsu City, Japan). The hERG ion channel is transduced into mammalian cells (U2OS) using a baculovirus (Bacmam) construct harboring the hERG K+ ion channel. So far we screened LOPAC1280 library (Sigma), the NTP collection of 1408 compounds, and the NCGC Pharmaceutical Collection (NPC), in which many well defined HERG blockers are present. The rank order potencies of many of these compounds are similar to that of other HERG assays (membrane potential, Rb+ flux, patch clamp, etc). This quick and homogeneous assay is also found to be sensitive, specific, and robust.\nUsing the FluxORTM thallium flux assay, the activity of potassium channel using thallium dye (FluxOR) flux as surrogate measurement for potassium into the cells was measured in the U2OS cell line transduced with hERG K+ ion channel using a baculovirus (Bacmam) using Opti-MEM medium (Invitrogen) containing 2% fetal calf serum (FCS, HyCone) following loading buffer addition, compound treatment for around 10 minutes and finally adding stimulation buffer. The assay was performed in black clear Kalypsys 1536-well plates. In the screen, Astemizole was used as positive controls. Library compounds were measured for their ability to cause hERG channel blockage in the cell line, as reflected by a decrease in fluorescence intensity, in a concentration-dependent manner. […] AC50 values were determined from concentration-response data modeled with the standard Hill equation.\nqHTS protocol for hERG-U2OS cellular assay\n[Step] [Parameter] [Value] [Description]\n1. Day 1: Replace medium in 70-80% confluent T225 flask with 2.5 mL of hERG-BacMam virus plus 12.5 mL of phosphate buffered saline (PBS) (corresponding roughly to a multiplicity of infection ratio of 100 virus particles/cell)\n2. Incubation: 4 hrs @ room Temperature in Dark\n3. Reagent; Remove virus; wash once with 25 ml DPBS\n4. Reagent; 35 ml culture medium\n5. Incubation; 37 °C overnight\n6. Day2: Reagent; 3 uL; 2000 U2OS cells/well\n7. Time; 4 hr; 37 °C incubation\n8. Loading buffer; 1 uL; 0.7X;\n9. Incubation: 1hr @ RT in Dark.\n12. Time; 10min; 37 °C incubation\n13. Read fluorescence Intensity on FDSS for 10 Sec with 1 sec interval\n14. Reagent; 1 uL; stimulation buffer\n15. Read fluorescence Intensity on FDSS for 2 min with 1 sec interval\n16. Detection; Fluorescence Intensity; FDSS", "values": [
      {"smiles": "COc1ccc2c(c1OC)C(=O)OC2C1c2c(cc3c(c2OC)OCO3)CCN1C", "note": "(centres undefined)", "Potency": "inactive"},
      {"smiles": "CN1CCc2c(cc(O)c(O)c2Cl)C(c2cccc(Cl)c2)C1", "note": "(centres undefined)", "Potency": "12.6 µM (active)"},
      {"smiles": "C[C@@H](Oc1ccc(Oc2cnc3ccc(Cl)cc3n2)cc1)C(=O)O", "Potency": "inactive"},
      {"smiles": "Nc1ncnc2c1nc(Br)n2C1O[C@H]2COP(=O)(O)O[C@@H]2C1O", "note": "(some centres undefined)", "Potency": "inactive"},
      {"smiles": "CCCC1O[C@@H]2C[C@H]3[C@@H]4CCC5=CC(=O)C=C[C@]5(C)C4[C@@H](O)C[C@]3(C)[C@]2(C(=O)CO)O1", "note": "(some centres undefined)", "Potency": "inactive"},
      {"smiles": "CNC(=O)[C@H]1O[C@@H](n2cnc3c(N)ncnc32)[C@H](O)[C@H]1O", "Potency": "inactive"},
      {"smiles": "CC1=CC(=O)CC(C)(C)C1(O)/C=C/C(C)=C\\C(=O)O", "note": "(centres undefined)", "Potency": "inactive"},
      {"smiles": "C=C(C)[C@H]1CC=C(C)C(=O)C1", "Potency": "inactive"},
      {"smiles": "COS(C)(=O)=O", "Potency": "inactive"},
      {"smiles": "C=CC(C)(O)CCC=C(C)C", "note": "(centres undefined)", "Potency": "inactive"},
      {"smiles": "Nc1ncnc2c1ncn2[C@@H]1O[C@H](COP(=O)(O)OP(=O)(O)OP(=O)(O)OP(=O)(O)OC[C@@H]2O[C@H](n3cnc4c(N)ncnc43)[C@@H](O)[C@@H]2O)[C@H](O)[C@H]1O", "Potency": "inactive"},
      {"smiles": "CN(C)CCCO[C@H]1C([C@H](O)CO)O[C@@H]2OC(C)(C)O[C@@H]21", "note": "(some centres undefined)", "Potency": "inactive"},
      {"smiles": "Cc1occc(=O)c1O", "Potency": "inactive"},
      {"smiles": "NC(=NCc1ccc(Cl)c(Cl)c1)NC(=O)c1nc(Cl)c(N)nc1N", "Potency": "2 µM (active)"}
    ]}
  ]
}
